Pol iota inh – inhibitors of human DNA polymerase iota | Q9UNA4 | Pol iota fluorescent replication assay, 10 min | Potency, µM (series often up to 115 µM), most hits filed as inhibitors | actives 1% (n = 390,000)
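Pol iota at 10 nM preincubated 15 min with compounds at room temperature; reaction started with fluorescent substrate, 50 nM final. Fluorescence read kinetically at 0 and 10 min; buffer-only wells as negative control.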
Tb PGK inh – blocks T. brucei phosphoglycerate kinase. P07378. PGK/GAPDH coupled, Kinase-Glo luminescence, 60 min. AID 602233. actives 0.043% (n = 380,000). Potency, µM (doses to about 57.5 µM), most hits filed as inhibitors; further: nearly all actives have a fitted effect of over 60% in size
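Luminescent ATP detection (Kinase-Glo Plus) follows a 60-minute room-temperature incubation, with wells lacking PGK as controls. Buffer: 100 mM TEA (pH 7.6), 5 mM MgCl2, 0.01% Tween-20. Coupling enzyme GAPDH (100 nM final) supplies unstable 1,3-BPG in-well.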
Pol eta inh – inhibitors of human DNA polymerase eta; actives 1.2% (n = 390,000); recombinant Pol eta, fluorescent DNA replication assay; Potency, µM (series often up to 114 µM), usual class: inhibitors; Q9Y253
Target sequence (Q9Y253 whole entry, looked up): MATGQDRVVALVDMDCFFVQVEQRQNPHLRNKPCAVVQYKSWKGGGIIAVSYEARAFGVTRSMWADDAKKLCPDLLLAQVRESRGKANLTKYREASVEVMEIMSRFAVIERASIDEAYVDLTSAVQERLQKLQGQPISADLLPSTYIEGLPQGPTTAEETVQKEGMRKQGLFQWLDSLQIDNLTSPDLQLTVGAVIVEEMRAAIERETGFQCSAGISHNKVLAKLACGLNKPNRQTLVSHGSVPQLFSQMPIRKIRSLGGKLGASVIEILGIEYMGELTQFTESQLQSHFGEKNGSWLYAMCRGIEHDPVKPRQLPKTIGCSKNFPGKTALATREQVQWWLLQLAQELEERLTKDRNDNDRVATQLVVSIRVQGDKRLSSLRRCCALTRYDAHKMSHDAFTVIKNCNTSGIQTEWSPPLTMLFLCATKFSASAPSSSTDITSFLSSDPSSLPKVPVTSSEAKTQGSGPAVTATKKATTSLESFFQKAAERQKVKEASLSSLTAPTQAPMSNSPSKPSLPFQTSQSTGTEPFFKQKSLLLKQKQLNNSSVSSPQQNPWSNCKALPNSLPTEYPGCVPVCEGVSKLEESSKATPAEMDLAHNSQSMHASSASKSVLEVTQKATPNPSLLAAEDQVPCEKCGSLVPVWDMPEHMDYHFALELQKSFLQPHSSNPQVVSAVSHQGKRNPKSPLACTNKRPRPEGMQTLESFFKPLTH
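Pol eta at 10 nM preincubated with compounds 15 min at room temperature; reaction started with fluorescent substrate (50 nM final) and read kinetically at 0 and 10 min.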
POLK inh – DNA polymerase kappa (human) inhibition; Q9UBT6; purified Pol kappa, fluorescent DNA synthesis assay, 10 min; Potency, µM (top dose mostly 107 µM), actives largely listed as inhibitors; actives 0.53% (n = 400,000); AID 588579
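Kinetic fluorescence screen: compound preincubated 15 min RT with 10 nM enzyme; 50 nM substrate (final) initiates; reads at 0/10 min.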
FEN1 inh – blocks human flap endonuclease 1. P39748. Recombinant FEN1 flap cleavage, fluorescence, 15 min. Potency, µM (highest dose often 114 µM), most hits filed as inhibitors. actives 0.35% (n = 390,000). AID 588795; further: nearly all actives have a fitted effect of over 65% in size
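Enzyme 10 nM, 15 min RT preincubation with compound; start with substrate 50 nM final; reads at 0 and 15 min; qHTS titration, four-parameter Hill fit.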
POLB inh – inhibitors of human DNA polymerase beta; P06746; actives 1.3% (n = 340,000); Potency, µM (doses to about 114 µM), actives largely listed as inhibitors; Pol beta primer extension/strand displacement, fluorescence kinetic
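Pol beta (10 nM) and compounds were preincubated 15 min at room temperature, then 50 nM substrate (final) started primer extension/strand displacement. Reads were taken at 0 and 10 min; concentration-response data were fitted to a four-parameter Hill equation.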
Large screens that a line does not name were inactive; ! = not active in a repeat. Sampled rows, rich in hits. Any-hit rate of the full collection: about 2.4%. The call rests on the fitted dose curve; in most records, active means well fitted curve in the direction sought with a large enough effect; inconclusive means small, poorly fitted or top-dose-only effect, or another doubt; inactive means no such curve, though single readings can be large; an effect the other way counts as inactive or inconclusive.

COc1ccc2cc(/C=C3\SC(=S)NC3=O)c(N3CCOCC3)nc2c1	Pol eta inh 20µM, FEN1 inh inconclusive, POLB inh inconclusive
Cc1ccc(Cc2nc3ccccc3nc2SCC(=O)N2CCCCC2)cc1	none
CCOC(=O)c1cc(OCc2csc(-c3ccccc3)n2)cc(C(=O)OCC)c1	none (no result: Tb PGK inh, Pol eta inh, POLB inh)
CCCCN(CCC(=O)O)c1ccc(/C=C/c2ccnc3ccccc23)cc1	none (no result: Tb PGK inh, Pol eta inh, POLB inh)
Cc1ccccc1NC(=O)Cn1nnc(S(=O)(=O)c2ccc(C(C)(C)C)cc2)c1N	Pol iota inh inconclusive, POLB inh 31.6µM
Cc1ncc(CO)c2c1Oc1nc(-c3ccccc3)nc(SCC(=O)Nc3cccc(C(F)(F)F)c3)c1C2	Pol eta inh inconclusive, POLB inh 35.5µM
CC(C)CNC(=O)c1cccc(NC(=O)c2ccc(NC(=O)c3ccco3)cc2)c1	Pol iota inh inconclusive, POLB inh 25µM (no result: Tb PGK inh)
C#CCOCCOCCOCCNc1nc(N2CCN(C(=O)[C@H](Cc3ccc(O)cc3)n3cc([C@@H](N)C(C)CC)nn3)CC2)nc(N2CCN(C(=O)[C@H](Cc3cc4ccccc4[nH]3)n3cc([C@@H](N)CC(C)C)nn3)CC2)n1 (some centres not stated)	Pol iota inh 79.4µM, POLB inh 28.2µM
CNCC(=O)NC(CCCN=C(N)N)C(=O)NC(C(=O)NC(Cc1ccc(O)cc1)C(=O)NC(C(=O)NC(Cc1cnc[nH]1)C(=O)N1CCCC1C(=O)NC(C)C(=O)O)C(C)C)C(C)C (configuration not stated)	none (no result: Pol iota inh, Tb PGK inh, Pol eta inh, FEN1 inh, POLB inh)
COc1ccccc1N1CCN(C(=O)Cn2cnc3onc(-c4ccc(F)cc4)c3c2=O)CC1	Pol iota inh inconclusive, POLB inh inconclusive
Cc1ccc(-n2nc3c(=O)n(CC(=O)NCc4ccco4)nc(C)c3c2C)cc1	none
O=C(O)C1CC(CCCP(=O)(O)O)CCN1 (configuration not stated)	none (no result: Pol iota inh, Tb PGK inh, Pol eta inh, FEN1 inh, POLB inh)
CCOC(=O)COc1ccc(C(=O)c2ccccc2)c(O)c1	Pol iota inh inconclusive
COc1ccc2ccccc2c1C1CC(=O)N2CN(Cc3ccco3)CSC2=C1C#N (configuration not stated)	Pol iota inh inconclusive, Pol eta inh 89µM, FEN1 inh inconclusive, POLB inh 50µM
COc1cc(OC)cc(C(=O)Nc2ccc(NC(=O)c3ccco3)c(Cl)c2)c1	Pol iota inh 25.1µM, Pol eta inh inconclusive, POLB inh inconclusive
CC1(C)[C@@H](O)CC[C@]2(C)[C@H]3C(=O)C=C4[C@@H]5C[C@@](C)(C(=O)O)CC[C@]5(C)CC[C@@]4(C)[C@]3(C)CC[C@@H]12	POLK inh 33.6µM!
CCCCC1=CC2=C(c3ccco3)C(=O)C(C)(OC(=O)c3ccc(OC)cc3)C(=O)C2=CN1Cc1ccco1 (configuration not stated)	Pol iota inh 4µM, POLK inh 50µM, POLB inh 10µM
O=C(Cc1ccccc1)NC1(O)C(=O)c2ccccc2C1=O	Pol iota inh 7.1µM, Pol eta inh inconclusive
O=C(Nc1nnc(C2CC2)s1)C1Cc2ccccc2CN1C(=O)c1ccco1 (configuration not stated)	Pol iota inh 28µM, Pol eta inh inconclusive, POLB inh 7.9µM
CCCC[C@]12Cc3cc(OC)c(OC)cc3C(O1)c1c(cc(-c3ccccc3)oc1=O)O2	none (no result: Pol iota inh, Tb PGK inh, Pol eta inh, POLK inh, FEN1 inh)
Cc1ccc(CNC(=O)C2CCN(S(=O)(=O)c3cc(-c4noc(C)n4)ccc3C)CC2)cc1	none
CCOC(=O)c1cc2c(=O)n3ccccc3nc2n(Cc2ccco2)c1=NC(=O)c1ccc(Br)cc1	Pol iota inh 44.7µM, POLK inh inconclusive, FEN1 inh 35.5µM
CCOc1ccc(OCCC(=O)NNC(=O)c2nn(C)c(=O)c3ccccc23)cc1	Pol iota inh inconclusive, Pol eta inh inconclusive, POLB inh 35µM
Cc1nc2ccc([N+](=O)[O-])cc2c(=O)n1Cc1cccc(Br)c1	POLB inh 79µM
O=[N+]([O-])c1ccc(N/N=C/c2ccccc2)c(F)c1	none
COc1cc(C(=O)Nc2cc(-c3ccccc3)[nH]n2)cc(OC)c1OC	none
CCOC(=O)c1ccc2c(c1)n(CC)c(/C=C/N(C)c1ccccc1)[n+]2CC	none
O=C(NCCCN1CCN(c2ccccc2F)CC1)c1cc2c(Cl)nc3ccccc3c2s1	none
O=C(O)c1cccc(N2C(=O)C3C4C=CC(C4=C(c4ccccc4)c4ccccc4)C3C2=O)c1 (configuration not stated)	POLB inh 50µM
COc1cc(C[C@@H](C)[C@@H](C)Cc2ccc(O)c(OC)c2)ccc1O	none (no result: POLB inh)
Cc1ccc(NC(=O)CN2C(=O)S/C(=C\c3cc(C)n(-c4cccc(C(=O)O)c4)c3C)C2=O)cc1	Pol iota inh inconclusive, Pol eta inh 56µM, POLB inh 45µM
CNC(=O)c1cc2cccc(OC)c2oc1=O	none
COc1ccc(CNc2nc(-c3ccccc3OC)nc3ccccc23)c(OC)c1	none (no result: Pol iota inh, Tb PGK inh, Pol eta inh, FEN1 inh, POLB inh)
CCC(Oc1ccc(F)cc1)C(=O)Nc1nc(-c2ccc(F)cc2)ns1 (configuration not stated)	none
COc1cc(OC)c(OC)cc1/C=C/c1cc(C(F)(F)F)[nH]c(=O)n1	none
CCCCCCCCCC[N+](C)(C)CC/C=C1/c2ccccc2Sc2ccc(Cl)cc21	FEN1 inh inconclusive, POLB inh 39.8µM
Cc1ccc(N(C)S(=O)(=O)c2ccc3c(c2)C(C)(C)C(=O)N3C)cc1C	none
CC(C)(C)OC(=O)N1CCN(c2nc(-c3cccs3)nc3ccccc23)CC1	none (no result: Tb PGK inh, Pol eta inh, POLB inh)
Cc1ccc(/C=C/C(=O)NCc2ccco2)o1	POLB inh 22µM (no result: Pol iota inh, Tb PGK inh, Pol eta inh, POLK inh, FEN1 inh)
CCOC(=O)c1ccc(NC(=O)Cn2ncc(Cl)c(Cl)c2=O)cc1	Pol iota inh 28µM, Pol eta inh inconclusive
O=c1c(OC2OC(CO)C(O)C(O)C2OC2OC(CO)C(O)C(O)C2OC2OC(CO)C(O)C(O)C2O)c(-c2ccc(O)c(O)c2)oc2cc(O)cc(O)c12 (configuration not stated)	Pol iota inh 50µM, Pol eta inh inconclusive, POLK inh 56µM, POLB inh inconclusive
S=c1[nH]cc(-c2ccccc2)[nH]1	none
O=C(NCc1cccs1)c1ccc2c(c1)N(Cc1ccccc1Cl)C(=O)c1ccccc1S2	none
CC[n+]1ccccc1/C=C1\Sc2ccc(C)cc2N1C	Pol iota inh inconclusive, POLB inh 71µM
COc1cc(Cl)cc(C(c2c(C(=O)O)[nH]c3ccccc23)c2c(C(=O)O)[nH]c3ccccc23)c1O	Pol iota inh inconclusive, Pol eta inh inconclusive, POLK inh inconclusive, POLB inh 89µM
